Assay [1] relates to Jurkat. In words: mean cell size (FSC-A) relative to DMSO control (fraction of control); higher = larger cells. To be noted: 48 h. Put shortly: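 Jurkat cells seeded at 600 cells/µl were incubated 1 h, then exposed for 48h to the Enzo Screen-Well FDA Approved Drug Library v2.0 at 25µM in 0.9% (v/v) final DMSO. Drugs that cut counts below 20% of controls were diluted 10-fold and retested, down to 25nM. Cell count and mean cell size (forward scatter area) were read on an Accuri C6 flow cytometer, relative to solvent-only controls. Plates held 6-12 controls; values are means of 3 biological replicates.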

The test system of assay [2] is Jurkat. In words: cell count relative to DMSO control (fraction of control); higher = more cells (less growth inhibition). The settings on record: 48 h.

Where a name gives a salt, the structure may show the parent alone. ± gives the standard deviation.

Here are results for 23 molecules from the supplement of paper PMC4709259.

In the assay on Jurkat [1], `CC[C@H]1OC(=O)[C@H](C)[C@@H](O[C@H]2C[C@@](C)(OC)[C@@H](O)[C@H](C)O2)[C@H](C)[C@@H](O[C@@H]2O[C@H](C)C[C@H](N(C)C)[C@H]2O)[C@](C)(O)C[C@@H](C)CN(C)[C@H](C)[C@@H](O)[C@]1(C)O` [Azithromycin] (concentration: 25 µM) showed a mean cell size of 0.948 ± 0.027. The same molecule registered a cell count with Jurkat [2] of 0.628 ± 0.078.
For `C[C@]12CC[C@@H]3c4ccc(O)cc4C[C@@H](CCCCCCCCC[S+]([O-])CCCC(F)(F)C(F)(F)F)[C@H]3[C@@H]1CC[C@@H]2O` (stereo partly specified) [Fulvestrant] (concentration: 25 µM), the mean cell size with Jurkat [1] is 0.942 ± 0.0098. Moreover, in the assay on Jurkat [2], the cell count came out at 0.862 ± 0.061.
Taken in the same sequence, the figures for `C[C@]12CCC(=O)C=C1CC[C@@H]1[C@@H]2[C@@H](O)C[C@@]2(C)[C@H]1CC[C@]2(O)C(=O)CO` [Hydrocortisone] (concentration: 25 µM) were 0.9165 ± 0.0081 and 0.72 ± 0.092.
For `CN(C)CCOc1ccc(/C(=C(/CCCl)c2ccccc2)c2ccccc2)cc1` [Toremifene Base] (concentration: 25 µM), the mean cell size with Jurkat [1] turned out to be 0.9556 ± 0.0078. The molecule also showed a cell count with Jurkat [2] of 0.948 ± 0.079.
In the assay on Jurkat [1], `NC(=O)C(c1ccccc1)(c1ccccc1)[C@@H]1CCN(CCc2ccc3c(c2)CCO3)C1` [Darifenacin·HBr] (concentration: 25 µM) came in with a mean cell size of 1.02 ± 0.015. The same molecule had a cell count in the assay with Jurkat [2] of 0.723 ± 0.087.
`O=C(O)c1cc(=O)c2c(OCC(O)COc3cccc4oc(C(=O)O)cc(=O)c34)cccc2o1` [Cromolyn·Na (Disodium Cromoglycate)] (concentration: 25 µM) came in with a mean cell size in the assay on Jurkat [1] of 0.9231 ± 0.0045. The molecule further gave a cell count in the assay with Jurkat [2] of 1.05 ± 0.096.
With `Cc1cnc(NC(=O)C2=C(O)c3ccccc3S(=O)(=O)N2C)s1` [Meloxicam] (concentration: 25 µM), the mean cell size in the assay with Jurkat [1] amounted to 0.9071 ± 0.0086. In the assay with Jurkat [2], this molecule had a cell count of 0.808 ± 0.066.
Taken in the same sequence, the figures for `C[C@]12CCC(=O)C=C1[C@@H]1C[C@@H]1[C@H]1[C@@H]3[C@@H]4C[C@@H]4[C@@]4(CCC(=O)O4)[C@@]3(C)CC[C@@H]12` [Drospirenone] (concentration: 25 µM) were 0.962 ± 0.03 and 0.692 ± 0.11.
As for `CC[C@@H]1C(=O)OC[C@@H]1Cc1cncn1C` [Pilocarpine·HCl] (concentration: 25 µM), the mean cell size with Jurkat [1] amounted to 0.97 ± 0.049. This molecule also registered a cell count in the assay on Jurkat [2] of 0.246 ± 0.11.
Taken in the same sequence, the figures for `CC(C)NCC(O)COc1ccc(COCCOC(C)C)cc1` (stereo unspecified) [Bisoprolol Fumarate] (concentration: 25 µM) were 0.964 ± 0.046 and 0.732 ± 0.035.
In the assay on Jurkat [1], `CCOC(=O)[C@H](CCc1ccccc1)N[C@@H](C)C(=O)N1Cc2cc(OC)c(OC)cc2C[C@H]1C(=O)O` [Moexipril·HCl] (concentration: 25 µM) displayed a mean cell size of 0.9426 ± 0.0064. The molecule also displayed a cell count with Jurkat [2] of 0.587 ± 0.074.
For the molecule `CNNCc1ccc(C(=O)NC(C)C)cc1` [Procarbazine·HCl] (concentration: 25 µM), the mean cell size with Jurkat [1] came to 1.01 ± 0.053. In the assay on Jurkat [2], the cell count is 0.822 ± 0.1.
Taken in the same sequence, the figures for `O=c1[nH]cnc2c1ncn2[C@H]1CC[C@@H](CO)O1` [Didanosine] (concentration: 25 µM) were 0.9758 ± 0.0048 and 0.462 ± 0.15.
Taken in the same sequence, the figures for `O=C1CCCC(=O)C1C(=O)c1ccc(C(F)(F)F)cc1[N+](=O)[O-]` [Nitisinone] (concentration: 25 µM) were 0.938 ± 0.017 and 0.936 ± 0.1.
The matching figures for `CCC1(C)CC(=O)NC1=O` (stereo unspecified) [Ethosuximide] (concentration: 25 µM): 1.05 ± 0.025 and 1.08 ± 0.074.
In the case of `CCCCC(C)(O)C/C=C/[C@H]1[C@H](O)CC(=O)[C@@H]1CCCCCCC(=O)OC` (mixture of isomers) [Misoprostol] (concentration: 25 µM), the mean cell size with Jurkat [1] was determined as 0.939 ± 0.037. The molecule further registered a cell count in the assay with Jurkat [2] of 0.702 ± 0.08.
In turn, `Cc1cccc(C)c1OCC(C)N` (stereo unspecified) [Mexiletine·HCl] (concentration: 25 µM) displayed a mean cell size in the assay with Jurkat [1] of 0.983 ± 0.012. Besides, the cell count with Jurkat [2] amounted to 0.719 ± 0.014.
In the assay with Jurkat [1], `CC(C)NCC(O)c1cc(O)cc(O)c1` (stereo unspecified) [Metaproterenol Hemisulfate (Orciprenaline)] (concentration: 25 µM) showed a mean cell size of 1.1 ± 0.033. This molecule came in with a cell count in the assay on Jurkat [2] of 0.895 ± 0.04.
In the assay with Jurkat [1], `COc1cc2nc(N3CCN(C(=O)C4CCCO4)CC3)nc(N)c2cc1OC` (stereo unspecified) [Terazosin·HCl] (concentration: 25 µM) returned a mean cell size of 0.997 ± 0.047. This molecule also had a cell count with Jurkat [2] of 0.607 ± 0.059.
Taken in the same sequence, the figures for `CCC[C@H](N[C@@H](C)C(=O)N1[C@H](C(=O)O)C[C@@H]2CCCC[C@@H]21)C(=O)OCC` [Perindopril Erbumine] (concentration: 25 µM) were 0.995 ± 0.051 and 0.637 ± 0.091.
In turn, `C#C[C@]1(O)CC[C@H]2[C@@H]3CCC4=Cc5oncc5C[C@]4(C)[C@H]3CC[C@@]21C` [Danazol] (concentration: 25 µM) registered a mean cell size in the assay on Jurkat [1] of 0.995 ± 0.026. The molecule also came in with a cell count in the assay with Jurkat [2] of 0.92 ± 0.08.
As for `NNC(=O)c1ccncc1` [Isoniazid] (concentration: 25 µM), the mean cell size in the assay on Jurkat [1] was determined as 0.969 ± 0.022. In the assay on Jurkat [2], this molecule had a cell count of 0.925 ± 0.019.
In the assay on Jurkat [1], `Cc1cn([C@@H]2C[C@@H](O)[C@H](CO)O2)c(=O)[nH]c1=O` [Telbivudine] (concentration: 25 µM) registered a mean cell size of 0.927 ± 0.037. In addition, the cell count in the assay with Jurkat [2] stood at 1.04 ± 0.17.
